Experimental data from the supplement of paper PMC8728848.
Many of the other results were omitted from the sample, so the strongest signals are more common in it than they were.

Key:
Assay in all cases: glycan array binding signal (z-score within array); higher = stronger binding
Settings in all cases: glycan notation: IUPAC condensed, linker removed
[1] = target: Fuc(a1-2)Gal(b1-3)GalNAc(b1-4)[Neu5Ac(a2-3)]Gal(b1-4)Glc
In short: (§1)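 Glycan array binding is given as a within-array Z-score, which can be read as non-binding when negative. The arrays, 3228 of them, came from the Consortium for Functional Glycomics database and were retained only where the protein sequence was available. Z-scores were averaged across arrays of the same protein sequence at different concentrations or buffers and across linkers.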

[2] = target: Fuc(a1-2)Gal(b1-4)Glc6S
In short: as §1

[3] = target: Fuc(a1-2)[Gal(a1-3)]Gal(b1-4)[Fuc(a1-3)]GlcNAc
In short: as §1

[4] = target: Fuc(a1-2)[GalNAc(a1-3)]Gal(b1-3)GlcNAc
In short: as §1

[5] = target: Fuc(a1-2)[GalNAc(a1-3)]Gal(b1-3)GlcNAc(b1-3)GalNAc
In short: as §1

[6] = target: Fuc(a1-2)[GalNAc(a1-3)]Gal(b1-4)GlcNAc(b1-2)Man(a1-3)[Fuc(a1-2)[GalNAc(a1-3)]Gal(b1-4)GlcNAc(b1-2)Man(a1-6)]Man(b1-4)GlcNAc(b1-4)[Fuc(a1-6)]GlcNAc
In short: as §1

[7] = target: Fuc(a1-3)[Gal(b1-4)]GlcNAc
In short: as §1

[8] = target: Gal(a1-3)Gal(b1-3)GlcNAc(b1-2)Man(a1-3)[Gal(a1-3)Gal(b1-3)GlcNAc(b1-2)Man(a1-6)]Man(b1-4)GlcNAc(b1-4)GlcNAc
In short: as §1

[9] = target: Gal(a1-3)Gal(b1-4)GlcNAc(b1-6)GalNAc
In short: as §1

[10] = target: Gal(b1-3)GlcNAc(b1-3)Gal(b1-4)GlcNAc(b1-2)[Gal(b1-3)GlcNAc(b1-3)Gal(b1-4)GlcNAc(b1-6)]Man(a1-6)[Gal(b1-3)GlcNAc(b1-3)Gal(b1-4)GlcNAc(b1-2)Man(a1-3)]Man(b1-4)GlcNAc(b1-4)[Fuc(a1-6)]GlcNAc
In short: as §1

[11] = target: Gal(b1-3)[Fuc(a1-4)]GlcNAc(b1-6)GalNAc
In short: as §1

[12] = target: Gal(b1-3)[Neu5Ac(b2-6)]GalNAc
In short: as §1

[13] = target: Gal(b1-4)GlcNAc(b1-2)Man(a1-3)[Gal(b1-4)GlcNAc(b1-2)Man(a1-6)]Man(b1-4)GlcNAc(b1-4)GlcNAc
In short: as §1

[14] = target: Gal(b1-4)GlcNAc(b1-3)Gal(b1-4)GlcNAc(b1-2)[Gal(b1-4)GlcNAc(b1-3)Gal(b1-4)GlcNAc(b1-6)]Man(a1-6)[Gal(b1-4)GlcNAc(b1-3)Gal(b1-4)GlcNAc(b1-2)Man(a1-3)]Man(b1-4)GlcNAc(b1-4)[Fuc(a1-6)]GlcNAc
In short: as §1

[15] = target: Gal(b1-4)GlcNAc(b1-3)Gal(b1-4)GlcNAc(b1-3)Gal(b1-4)GlcNAc(b1-2)Man(a1-3)[Gal(b1-4)GlcNAc(b1-3)Gal(b1-4)GlcNAc(b1-3)Gal(b1-4)GlcNAc(b1-2)Man(a1-6)]Man(b1-4)GlcNAc(b1-4)[Fuc(a1-6)]GlcNAc
In short: as §1

[16] = target: Gal(b1-4)GlcNAc(b1-3)Gal(b1-4)GlcNAc(b1-3)Gal(b1-4)GlcNAc(b1-3)Gal(b1-4)GlcNAc(b1-2)[Gal(b1-4)GlcNAc(b1-3)Gal(b1-4)GlcNAc(b1-3)Gal(b1-4)GlcNAc(b1-3)Gal(b1-4)GlcNAc(b1-6)]Man(a1-6)[Gal(b1-4)GlcNAc(b1-3)Gal(b1-4)GlcNAc(b1-3)Gal(b1-4)GlcNAc(b1-3)Gal(b1-4)GlcNAc(b1-2)Man(a1-3)]Man(b1-4)GlcNAc(b1-4)[Fuc(a1-6)]GlcNAc
In short: as §1

[17] = target: Gal3S(b1-3)GlcNAc
In short: as §1

[18] = target: Gal3S6S(b1-4)GlcNAc6S
In short: as §1

[19] = target: Gal6S(b1-3)GlcNAc
In short: as §1

[20] = target: GlcA3S(b1-3)Gal(b1-4)GlcNAc(b1-3)Gal(b1-4)Glc
In short: as §1

[21] = target: GlcNAc(b1-3)Gal(b1-4)GlcNAc(b1-2)Man(a1-3)[GlcNAc(b1-3)Gal(b1-4)GlcNAc(b1-2)Man(a1-6)]Man(b1-4)GlcNAc(b1-4)[Fuc(a1-6)]GlcNAc
In short: as §1

[22] = target: GlcNAc(b1-3)Gal(b1-4)GlcNAc(b1-3)Gal(b1-4)GlcNAc(b1-2)[GlcNAc(b1-3)Gal(b1-4)GlcNAc(b1-3)Gal(b1-4)GlcNAc(b1-6)]Man(a1-6)[GlcNAc(b1-3)Gal(b1-4)GlcNAc(b1-3)Gal(b1-4)GlcNAc(b1-2)Man(a1-3)]Man(b1-4)GlcNAc(b1-4)[Fuc(a1-6)]GlcNAc
In short: as §1

[23] = target: GlcNAc(b1-3)Gal(b1-4)GlcNAc(b1-3)Gal(b1-4)GlcNAc(b1-3)Gal(b1-4)GlcNAc(b1-2)Man(a1-3)[GlcNAc(b1-3)Gal(b1-4)GlcNAc(b1-3)Gal(b1-4)GlcNAc(b1-3)Gal(b1-4)GlcNAc(b1-2)Man(a1-6)]Man(b1-4)GlcNAc(b1-4)GlcNAc
In short: as §1

[24] = target: GlcNAc(b1-3)GalNAc
In short: as §1

[25] = target: Kdn(a2-3)Gal(b1-4)[Fuc(a1-3)]GlcNAc
In short: as §1

[26] = target: Man(a1-2)Man(a1-3)[Man(a1-2)Man(a1-6)]Man(a1-6)[Man(a1-2)Man(a1-2)Man(a1-3)]Man
In short: as §1

[27] = target: Man(a1-3)[Man(a1-6)]Man(a1-6)[Man(a1-2)Man(a1-3)]Man(b1-4)GlcNAc(b1-4)GlcNAc
In short: as §1

[28] = target: Neu5Ac(a2-3)Gal(b1-3)GlcNAc(b1-2)Man(a1-3)[GlcNAc(b1-4)][Neu5Ac(a2-3)Gal(b1-3)GlcNAc(b1-2)Man(a1-6)]Man(b1-4)GlcNAc(b1-4)GlcNAc
In short: as §1

[29] = target: Neu5Ac(a2-3)Gal(b1-3)]Neu5Ac(a2-3)Gal(b1-4)]GlcNAc
In short: as §1

[30] = target: Neu5Ac(a2-3)Gal(b1-4)GlcNAc(b1-2)Man(a1-3)[Neu5Ac(a2-6)Gal(b1-4)GlcNAc(b1-2)Man(a1-6)]Man(b1-4)GlcNAc(b1-4)GlcNAc
In short: as §1

[31] = target: Neu5Ac(a2-3)Gal(b1-4)GlcNAc(b1-3)Gal(b1-4)GlcNAc(b1-3)GalNAc
In short: as §1

[32] = target: Neu5Ac(a2-3)Gal(b1-4)GlcNAc(b1-3)Gal(b1-4)GlcNAc(b1-6)[Gal(b1-3)]GalNAc
In short: as §1

[33] = target: Neu5Ac(a2-3)Gal(b1-4)GlcNAc(b1-6)[Gal(b1-3)]GalNAc
In short: as §1

[34] = target: Neu5Ac(a2-3)Gal(b1-4)[Fuc(a1-3)]GlcNAc(b1-3)Gal
In short: as §1

[35] = target: Neu5Ac(a2-3)[GalNAc(b1-4)]Gal(b1-4)GlcNAc(b1-3)GalNAc
In short: as §1

[36] = target: Neu5Ac(a2-6)Gal(b1-4)GlcNAc
In short: as §1

[37] = target: Neu5Ac(a2-6)Gal(b1-4)GlcNAc(b1-2)Man
In short: as §1

[38] = target: Neu5Ac(a2-6)Gal(b1-4)GlcNAc(b1-2)Man(a1-3)[Man(a1-6)]Man(b1-4)GlcNAc(b1-4)GlcNAc
In short: as §1

[39] = target: Neu5Ac(a2-6)Gal(b1-4)GlcNAc(b1-2)[Neu5Ac(a2-6)Gal(b1-4)GlcNAc(b1-6)]Man(a1-6)[Neu5Ac(a2-6)Gal(b1-4)GlcNAc(b1-2)Man(a1-3)][GlcNAc(b1-4)]Man(b1-4)GlcNAc(b1-4)GlcNAc
In short: as §1

[40] = target: Neu5Ac(a2-6)Gal(b1-4)GlcNAc(b1-6)[Gal(b1-3)GlcNAc(b1-3)]Gal(b1-4)Glc
In short: as §1

[41] = target: Neu5Ac(a2-6)Gal(b1-4)GlcNAc6S
In short: as §1

[42] = target: Neu5Ac(a2-6)GalNAc
In short: as §1

[43] = target: Neu5Ac(a2-8)Neu5Ac(a2-3)Gal(b1-4)Glc
In short: as §1

[44] = target: Neu5Ac(a2-8)Neu5Ac(a2-8)Neu5Ac(a2-3)[Gal(b1-3)GalNAc(b1-4)]Gal(b1-4)Glc
In short: as §1

[45] = target: Neu5Ac(a2-8)Neu5Gc(a2-3)Gal(b1-4)GlcNAc
In short: as §1

B1: CM2 (Cordyceps militaris) (protein)
chain: MEIAEQNVGKSCAIVNLIPPKEGSNIWTAKQVTIARNLPPNRGTGRHQIDWSFGPVKVTGYVDTTNWEIGVTVSIMGIDLGTVYGNLRDGVVLNVDLFLAKGQVRFYLKNGNEVWVHLSVEIRFDGKFEGDYKIITV
For B1, the “glycan array binding signal (z-score)” value [1] was 0.28, the “glycan array binding signal (z-score)” value [2] was -0.639 and the “glycan array binding signal (z-score)” value [3] was 1.81. The “glycan array binding signal (z-score)” value [4] was 1.61, the “glycan array binding signal (z-score)” value [5] was 1.29 and the “glycan array binding signal (z-score)” value [6] was 0.394. The “glycan array binding signal (z-score)” value [7] was 0.057, the “glycan array binding signal (z-score)” value [8] was -0.635 and the “glycan array binding signal (z-score)” value [9] was -0.847. For the same binder, the “glycan array binding signal (z-score)” value [10] was 0.677, the “glycan array binding signal (z-score)” value [11] was 0.038 and the “glycan array binding signal (z-score)” value [12] was 0.422. The “glycan array binding signal (z-score)” value [13] was -1.28, the “glycan array binding signal (z-score)” value [14] was 2.29 and the “glycan array binding signal (z-score)” value [15] was 3.05. The “glycan array binding signal (z-score)” value [16] was 1.2, the “glycan array binding signal (z-score)” value [17] was 0.015 and the “glycan array binding signal (z-score)” value [18] was 3.73. The “glycan array binding signal (z-score)” value [19] was -0.595, the “glycan array binding signal (z-score)” value [20] was 0.06 and the “glycan array binding signal (z-score)” value [21] was 2.3. For the same binder, the “glycan array binding signal (z-score)” value [22] was 3.55, the “glycan array binding signal (z-score)” value [23] was -0.287 and the “glycan array binding signal (z-score)” value [24] was -0.452. The “glycan array binding signal (z-score)” value [25] was 0.801, the “glycan array binding signal (z-score)” value [26] was 2.53 and the “glycan array binding signal (z-score)” value [27] was 2.43. The “glycan array binding signal (z-score)” value [28] was 1.74, the “glycan array binding signal (z-score)” value [29] was 3.98 and the “glycan array binding signal (z-score)” value [30] was 0.37. For the same binder, the “glycan array binding signal (z-score)” value [31] was 3.11, the “glycan array binding signal (z-score)” value [32] was -1.25 and the “glycan array binding signal (z-score)” value [33] was -0.406. For the same binder, the “glycan array binding signal (z-score)” value [34] was 0.036, the “glycan array binding signal (z-score)” value [35] was 0.919 and the “glycan array binding signal (z-score)” value [36] was -0.125. The “glycan array binding signal (z-score)” value [37] was 2.54, the “glycan array binding signal (z-score)” value [38] was -0.907 and the “glycan array binding signal (z-score)” value [39] was -0.924. The “glycan array binding signal (z-score)” value [40] was -1.25, the “glycan array binding signal (z-score)” value [41] was -1.69 and the “glycan array binding signal (z-score)” value [42] was 0.447. The “glycan array binding signal (z-score)” value [43] was -0.496, the “glycan array binding signal (z-score)” value [44] was -0.622 and the “glycan array binding signal (z-score)” value [45] was -1.52.
